Abeta yeast res: A-beta toxicity reversal in yeast; yeast expressing A-beta42, growth rescue, OD600, 48 h; response scale: 0% DMSO, 100% iron-clioquinol control; 410,000 compounds, 0.063% hits; Potency, µM (highest dose often 46.1 µM), hits mostly activators; note: nearly all actives have a fitted effect of over 55% in size
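Yeast growth medium received pinned compounds, then yeast cells expressing toxic A-beta were added; plates incubated at 30 C for 48 hr. Growth read as absorbance at 600 nm, normalized to DMSO and equimolar FeCl3 plus clioquinol controls.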
aSyn rescue: alpha-synuclein toxicity inhibition in yeast | Yeast expressing alpha-synuclein, growth rescue, BacTiter-Glo, 24 h | Potency, µM (titrated, usually from 46.1 µM), hits mostly activators | 370,000 compounds, 0.14% hits; note: nearly all actives have a fitted effect of over 65% in size
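Rescue of yeast growth: cells expressing toxic alpha-synuclein, induced in galactose at OD600 0.02, incubated with compound 24 h at 30 C. ATP luminescence quantified growth; inhibitors of toxicity appear as activators.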
Mito fusion yeast: inhibitors of mitochondrial division or activators of mitochondrial fusion | S. cerevisiae fusion-defective mutant growth rescue, CellTiterGlo 48 h | Potency, µM (series often up to 46.1 µM), hits mostly activators | 320,000 compounds, 0.23% hits; note: nearly all actives have a fitted effect of over 45% in size
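Yeast fusion mutant, YPEG (non-fermentable carbon), compound, 48 h at 37C non-permissive; CellTiterGlo added, 10 min RT, luminescence read. Rescued growth = division inhibition.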
AT treatment: potential ataxia-telangiectasia treatment; AID 485349; Potency, µM (doses to about 57.5 µM), actives largely listed as activators; 320,000 compounds, 0.19% hits; F2112 A-T fibroblasts, KAP-1 phosphorylation AlphaLISA; neocarzinostatin DNA damage 30 min before lysis; note: nearly all actives have a fitted effect of over 45% in size
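hTERT-immortalized A-T patient fibroblasts (F2112), 500 cells/well in OPTI-MEM, 1% FBS, got compounds for 60 min, then NCS for 30 min at 37C. Lysates were then assayed for phospho-KAP-1 by AlphaLISA (anti-pKAP1 donor, anti-KAP1 acceptor beads), 6 hr at 25C.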
GRP78 ERSR act: inducers of ER stress response in human glioma cells. Potency, µM, most hits filed as activators. U87-MG GRP78 promoter luciferase reporter, 16 h. AID 602332. 420,000 compounds, 0.02% hits; note: series mostly up to about 76 µM; nearly all actives have a fitted effect of over 35% in size
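Stably transfected U87-MG human glioma cells carrying a GRP78-based luminescent sensor were seeded at 1000 cells/well, pin-dosed with compounds and incubated 16 h. Luciferase reagent was then added, and end-point luminescence was read after 10 min at room temperature.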
TDP-43 yeast inh: TDP-43 toxicity inhibition in yeast | TDP-43 expressing yeast growth rescue, BacTiter-Glo, 24 h | Potency, µM (titrated, usually from 46.1 µM), hits mostly activators | 410,000 compounds, 1.8% hits | AID 652104; note: nearly all actives have a fitted effect of over 50% in size
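Readout is BacTiter-Glo luminescence of cell growth, so inhibitors register as activators. TDP-43-expressing yeast at OD600=0.02 in galactose medium, after raffinose pregrowth to mid-log, were incubated with compound for 24 hr at 30 deg C.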
A number is an active result; [ ] = remark or other dose. Shown are actives, neighbours in structure and some others; about 2.1% of the full set was active somewhere. Calls come from the whole dose curve; as a rule, active = well fitted curve in the direction sought with a large enough effect; inconclusive = small, poorly fitted or top-dose-only effect, or another doubt; inactive = no such curve, though single readings can be large; an effect the other way counts as inactive or inconclusive.

What do the screens show for `COc1cccc(-c2nc(CC(=O)O)cs2)c1OC`?
Abeta yeast res: inactive; aSyn rescue: inactive; Mito fusion yeast: inactive; AT treatment: inactive; GRP78 ERSR act: inactive; TDP-43 yeast inh: inactive

What do the screens show for `CCc1ccc(OCC(=O)Nc2ccc3c(c2)COC3=O)cc1`?
Abeta yeast res: inactive; aSyn rescue: inactive; Mito fusion yeast: inactive; AT treatment: inactive; GRP78 ERSR act: inactive; TDP-43 yeast inh: 13µM

Results for COc1ccc(-c2nc3ccc(Br)cn3c2Cc2cccc(Cl)c2)cc1OC ?
Abeta yeast res: inactive; aSyn rescue: inconclusive; GRP78 ERSR act: inactive; TDP-43 yeast inh: 22µM

How did Fc1ccc(-c2csc(Nc3ccccn3)n2)cc1 do in these assays?
Abeta yeast res: inactive; aSyn rescue: inactive; Mito fusion yeast: inactive; AT treatment: inactive; GRP78 ERSR act: inactive; TDP-43 yeast inh: 11.2µM

Results for COc1ccc(OC)c(-c2ccnc(-n3ncc(C(=O)N(C)CCO)c3C3CC3)n2)c1 ?
GRP78 ERSR act: inactive

How did O=C(NCC1CCC2(CCN(Cc3cc4ccccc4o3)CC2)O1)c1ccccc1 (stereo unspecified) do in these assays?
GRP78 ERSR act: inactive

What do the screens show for `CSc1nccc(-c2c(-c3ccc(Cl)cc3)noc2C)n1`?
Abeta yeast res: inactive; aSyn rescue: inactive; Mito fusion yeast: inactive; AT treatment: inactive; GRP78 ERSR act: inactive; TDP-43 yeast inh: 18µM

Results for Cc1cccc(CN2C(=O)[C@@H]3Cc4c([nH]c5ccccc45)C(C)(C)N3C2=O)c1 ?
Abeta yeast res: 7.9µM; GRP78 ERSR act: inactive

How did COc1ccc(C(=O)NCc2nc(-c3ccccc3NC(=O)c3cc(C)oc3C)oc2C)cc1F do in these assays?
GRP78 ERSR act: inactive

Results for Cc1cc2c(c(SCC(=O)N(C)c3ccccc3)n1)C(=O)OC2 ?
Abeta yeast res: inactive; aSyn rescue: inactive; Mito fusion yeast: inactive; AT treatment: inactive; GRP78 ERSR act: inactive; TDP-43 yeast inh: inactive

Results for COc1cccc(NC(=O)c2nn(-c3ccc(C)cc3)c(=O)n(C)c2=O)c1 ?
Abeta yeast res: inactive; GRP78 ERSR act: inactive; TDP-43 yeast inh: inactive[9.22 µM]

Results for COc1cccc(N2CCN(C(=O)c3ccc(CS(=O)Cc4ccccc4Cl)o3)CC2)c1 (stereo unspecified) ?
Abeta yeast res: inactive; aSyn rescue: inactive; Mito fusion yeast: inactive; AT treatment: inactive; GRP78 ERSR act: inactive; TDP-43 yeast inh: inactive

What do the screens show for `Clc1ccccc1Cn1nnc(-c2ccccc2)n1`?
Abeta yeast res: inactive; aSyn rescue: inactive; Mito fusion yeast: inactive; AT treatment: 22µM; GRP78 ERSR act: inactive; TDP-43 yeast inh: inactive

How did N#C/C(=C\c1ccc(Cl)cc1)C(=O)Nc1cccnc1 do in these assays?
Abeta yeast res: 12.6µM; aSyn rescue: inactive; Mito fusion yeast: inactive; AT treatment: inactive; GRP78 ERSR act: inactive; TDP-43 yeast inh: inactive[1.82 µM]

Results for O=S1(=O)C=C(Sc2nc3ccccc3s2)c2ccccc21 ?
Abeta yeast res: inactive; aSyn rescue: inactive; Mito fusion yeast: inactive; AT treatment: inconclusive; GRP78 ERSR act: inactive; TDP-43 yeast inh: 2.24µM

Results for CC(NC(=O)C1CCOCC1)c1nnc2n1CCN(Cc1ccc3ccccc3c1)CC2 (stereo unspecified) ?
GRP78 ERSR act: inactive

How did CCCC[C@H](NC(=O)[C@H](CC(C)C)NC(=O)[C@@H](Cc1c[nH]c2ccccc12)NC(=O)[C@H](Cc1ccccc1)NC(=O)[C@@H](Cc1c[nH]c2ccccc12)NC(=O)[C@H](CC(N)=O)NC(=O)[C@@H](Cc1c(Cl)cccc1Cl)NC(=O)[C@@H]1CCCN1C(=O)[C@H](Cc1ccccn1)NC(=O)[C@@H]1CCCN1C(=O)[C@H](N)CCCCNC(=O)c1cccnc1)C(N)=O do in these assays?
GRP78 ERSR act: inactive

What do the screens show for `Cc1c(C(=O)c2ccc(Cl)cc2Cl)cnc2cc3c(cc12)OCO3`?
Abeta yeast res: inactive; aSyn rescue: inactive; Mito fusion yeast: 13µM; GRP78 ERSR act: inactive; TDP-43 yeast inh: inconclusive

How did NC(=O)[C@@H]1CCCN1C(=O)CC1(c2cccc(F)c2)CC(=O)N(C2CCCC2)C1=O (stereo partly specified) do in these assays?
GRP78 ERSR act: inactive

Results for COc1cc(OC)c2nc(-c3cc4c(c(OC)c3)OCCN(C(=O)CC3NC(=O)c5ccccc53)C4)cc(C)c2c1 (stereo unspecified) ?
GRP78 ERSR act: inactive

How did Cc1ccccc1Cn1cnc2nc3c(cc2c1=O)CC(C)CC3 (stereo unspecified) do in these assays?
Abeta yeast res: inactive; GRP78 ERSR act: inactive; TDP-43 yeast inh: inactive

Results for Clc1cccc(CNc2ccn3nc(-c4ccccc4)cc3n2)c1 ?
Abeta yeast res: inconclusive; aSyn rescue: inconclusive; GRP78 ERSR act: inactive; TDP-43 yeast inh: 12.6µM

What do the screens show for `CCN(CC)c1c([N+](=O)[O-])c(=O)n(C)c2ccccc12`?
Abeta yeast res: inactive; aSyn rescue: inactive; Mito fusion yeast: inactive; AT treatment: inactive; GRP78 ERSR act: inactive; TDP-43 yeast inh: inactive

Results for CC(=O)Oc1c(Cl)c(N2CCOCC2)c(OC(C)=O)c2ccccc12 ?
Abeta yeast res: inactive; aSyn rescue: inactive; Mito fusion yeast: inactive; AT treatment: inactive; GRP78 ERSR act: inactive; TDP-43 yeast inh: 10µM

How did CSc1ccccc1NC(=O)c1cc(C(C)C)on1 do in these assays?
Abeta yeast res: inactive; aSyn rescue: inactive; Mito fusion yeast: inactive; AT treatment: inactive; GRP78 ERSR act: inactive; TDP-43 yeast inh: 11µM

What do the screens show for `O=C(c1cscn1)N1CCOc2ccc(CN3CCC(Oc4cccnc4)CC3)cc2C1`?
GRP78 ERSR act: inactive

How did O=C(Nc1nc(-c2ccccn2)cs1)c1ncc(Cl)c(Cl)c1Cl do in these assays?
Abeta yeast res: inactive; aSyn rescue: 7.94µM; Mito fusion yeast: inactive; AT treatment: inactive; GRP78 ERSR act: inactive; TDP-43 yeast inh: 3.55µM

How did CSc1ccc(C(=S)N2CCCCCC2)cc1 do in these assays?
Abeta yeast res: inconclusive; aSyn rescue: inactive; Mito fusion yeast: inactive; AT treatment: inactive; GRP78 ERSR act: inactive; TDP-43 yeast inh: 11µM

How did CCCOc1ccc(CNC(=S)Nc2ccccc2)cc1Cl do in these assays?
Abeta yeast res: 11.2µM; aSyn rescue: inactive; Mito fusion yeast: inactive; AT treatment: inactive; GRP78 ERSR act: inactive; TDP-43 yeast inh: inconclusive

Results for COc1ccc(NC(=O)c2ccco2)cc1NC(=O)c1cccc(OC(C)C)c1 ?
Abeta yeast res: inactive; aSyn rescue: inactive; Mito fusion yeast: inactive; AT treatment: inactive; GRP78 ERSR act: inactive; TDP-43 yeast inh: 12.6µM

How did COc1cc(=O)n2c(c1C(=O)NCc1ccco1)CCN(Cc1cc3ccccc3[nH]1)CC2 do in these assays?
GRP78 ERSR act: inactive

How did COc1ccc(CN(C(=O)/C=C/C(=O)c2ccc(OC)cc2O)C(C(=O)NC2CCCCC2)c2ccncc2)cc1 (stereo unspecified) do in these assays?
Abeta yeast res: inactive; aSyn rescue: 35µM; Mito fusion yeast: inconclusive; AT treatment: inactive; GRP78 ERSR act: inactive; TDP-43 yeast inh: inactive

How did CN1CCN(C(=O)c2ccc3nc(-c4ccccc4)c(-c4ccccc4)nc3c2)CC1 do in these assays?
Abeta yeast res: inactive; aSyn rescue: inactive; Mito fusion yeast: inactive; AT treatment: inactive; GRP78 ERSR act: inactive; TDP-43 yeast inh: inactive
